# Laboratory results published in publication PMC9911399, “Two distinct binding modes provide the RNA-binding protein RbFox with extraordinary sequence specificity”.
# Residue numbers refer to the chain shown, from its start. Over roughly 16,000 sequences, “ka relative to ugcaugu” has its median near 0.0091; the highest 2% begin near 0.032. Shown is part of a subset that was picked to be rich in the highest values.
# B1: GUGCGUA (DNA:RNA)
# RNA: GGGAGACCGGAAUUCAGAUUGUCCGUGCGUAUUAAAUCCCGUCGUAGCCACCA
# DNA 1: CAATCTGAATTCCGGTCTCCC
# DNA 2: TGGTGGCTACGACGGGATT
# B2: CGUGGAA (DNA:RNA)
# RNA: B1 RNA with G25C, U26G, G27U, C28G, U30A
# DNA 1: CAATCTGAATTCCGGTCTCCC
# DNA 2: TGGTGGCTACGACGGGATT
# B3: CCCGACG (DNA:RNA)
# RNA: GGGAGACCGGAAUUCAGAUUGUCCCCCGACGUUAAAUCCCGUCGUAGCCACCA
# DNA 1: CAATCTGAATTCCGGTCTCCC
# DNA 2: TGGTGGCTACGACGGGATT
# B4: CGAGUCG (DNA:RNA)
# RNA: B3 RNA with C26G, C27A, A29U
# DNA 1: CAATCTGAATTCCGGTCTCCC
# DNA 2: TGGTGGCTACGACGGGATT
# B5: UCGCCGA (DNA:RNA)
# RNA: B1 RNA with G25U, U26C, G29C, U30G
# DNA 1: CAATCTGAATTCCGGTCTCCC
# DNA 2: TGGTGGCTACGACGGGATT
# B6: AAGUACG (DNA:RNA)
# RNA: B3 RNA with C25A, C26A, C27G, G28U
# DNA 1: CAATCTGAATTCCGGTCTCCC
# DNA 2: TGGTGGCTACGACGGGATT
# B7: GGGCAUC (DNA:RNA)
# RNA: B1 RNA with U26G, G29A, A31C
# DNA 1: CAATCTGAATTCCGGTCTCCC
# DNA 2: TGGTGGCTACGACGGGATT
# B8: GGGCAUU (DNA:RNA)
# RNA: B1 RNA with U26G, G29A, A31U
# DNA 1: CAATCTGAATTCCGGTCTCCC
# DNA 2: TGGTGGCTACGACGGGATT
# B9: GGGCAUA (DNA:RNA)
# RNA: B1 RNA with U26G, G29A
# DNA 1: CAATCTGAATTCCGGTCTCCC
# DNA 2: TGGTGGCTACGACGGGATT
# B10: GGGGCAU (DNA:RNA)
# RNA: B1 RNA with U26G, C28G, G29C, U30A, A31U
# DNA 1: CAATCTGAATTCCGGTCTCCC
# DNA 2: TGGTGGCTACGACGGGATT
# B11: GGGCAUG (DNA:RNA)
# RNA: B1 RNA with U26G, G29A, A31G
# DNA 1: CAATCTGAATTCCGGTCTCCC
# DNA 2: TGGTGGCTACGACGGGATT
# B12: CGGGCAU (DNA:RNA)
# RNA: B3 RNA with C26G, C27G, A29C, C30A, G31U
# DNA 1: CAATCTGAATTCCGGTCTCCC
# DNA 2: TGGTGGCTACGACGGGATT
# B13: CGCCCAU (DNA:RNA)
# RNA: B3 RNA with C26G, G28C, A29C, C30A, G31U
# DNA 1: CAATCTGAATTCCGGTCTCCC
# DNA 2: TGGTGGCTACGACGGGATT
# B14: AGCCGAC (DNA:RNA)
# RNA: B1 RNA with G25A, U26G, G27C, U30A, A31C
# DNA 1: CAATCTGAATTCCGGTCTCCC
# DNA 2: TGGTGGCTACGACGGGATT
# B15: UCGCCUU (DNA:RNA)
# RNA: B1 RNA with G25U, U26C, G29C, A31U
# DNA 1: CAATCTGAATTCCGGTCTCCC
# DNA 2: TGGTGGCTACGACGGGATT
# B16: GGAAGAA (DNA:RNA)
# RNA: B1 RNA with U26G, G27A, C28A, U30A
# DNA 1: CAATCTGAATTCCGGTCTCCC
# DNA 2: TGGTGGCTACGACGGGATT
# B17: GGGAGAA (DNA:RNA)
# RNA: B1 RNA with U26G, C28A, U30A
# DNA 1: CAATCTGAATTCCGGTCTCCC
# DNA 2: TGGTGGCTACGACGGGATT
# B18: CGGAAGA (DNA:RNA)
# RNA: B3 RNA with C26G, C27G, G28A, C30G, G31A
# DNA 1: CAATCTGAATTCCGGTCTCCC
# DNA 2: TGGTGGCTACGACGGGATT
# B19: GGAGAAA (DNA:RNA)
# RNA: B3 RNA with C25G, C26G, C27A, C30A, G31A
# DNA 1: CAATCTGAATTCCGGTCTCCC
# DNA 2: TGGTGGCTACGACGGGATT
# B20: GGGAAGA (DNA:RNA)
# RNA: B1 RNA with U26G, C28A, G29A, U30G
# DNA 1: CAATCTGAATTCCGGTCTCCC
# DNA 2: TGGTGGCTACGACGGGATT
# B21: GUCAGAA (DNA:RNA)
# RNA: B1 RNA with G27C, C28A, U30A
# DNA 1: CAATCTGAATTCCGGTCTCCC
# DNA 2: TGGTGGCTACGACGGGATT
# B22: ACUGGCG (DNA:RNA)
# RNA: B3 RNA with C25A, C27U, A29G
# DNA 1: CAATCTGAATTCCGGTCTCCC
# DNA 2: TGGTGGCTACGACGGGATT
# B23: CAGGCCG (DNA:RNA)
# RNA: B3 RNA with C26A, C27G, A29C
# DNA 1: CAATCTGAATTCCGGTCTCCC
# DNA 2: TGGTGGCTACGACGGGATT
# B24: CGUUGAG (DNA:RNA)
# RNA: B3 RNA with C26G, C27U, G28U, A29G, C30A
# DNA 1: CAATCTGAATTCCGGTCTCCC
# DNA 2: TGGTGGCTACGACGGGATT
# B25: GCUCGUC (DNA:RNA)
# RNA: B1 RNA with U26C, G27U, A31C
# DNA 1: CAATCTGAATTCCGGTCTCCC
# DNA 2: TGGTGGCTACGACGGGATT
# B26: GCUUGUC (DNA:RNA)
# RNA: B1 RNA with U26C, G27U, C28U, A31C
# DNA 1: CAATCTGAATTCCGGTCTCCC
# DNA 2: TGGTGGCTACGACGGGATT
# B27: GCUUGAA (DNA:RNA)
# RNA: B1 RNA with U26C, G27U, C28U, U30A
# DNA 1: CAATCTGAATTCCGGTCTCCC
# DNA 2: TGGTGGCTACGACGGGATT
# B28: GCUCUUG (DNA:RNA)
# RNA: B1 RNA with U26C, G27U, G29U, A31G
# DNA 1: CAATCTGAATTCCGGTCTCCC
# DNA 2: TGGTGGCTACGACGGGATT
# B29: CCGCUGG (DNA:RNA)
# RNA: B3 RNA with C27G, G28C, A29U, C30G
# DNA 1: CAATCTGAATTCCGGTCTCCC
# DNA 2: TGGTGGCTACGACGGGATT
# B30: GCCGCGC (DNA:RNA)
# RNA: B3 RNA with C25G, A29C, C30G, G31C
# DNA 1: CAATCTGAATTCCGGTCTCCC
# DNA 2: TGGTGGCTACGACGGGATT
# B31: GCGCUUG (DNA:RNA)
# RNA: B1 RNA with U26C, G29U, A31G
# DNA 1: CAATCTGAATTCCGGTCTCCC
# DNA 2: TGGTGGCTACGACGGGATT
# B32: GCUGGUC (DNA:RNA)
# RNA: B1 RNA with U26C, G27U, C28G, A31C
# DNA 1: CAATCTGAATTCCGGTCTCCC
# DNA 2: TGGTGGCTACGACGGGATT
# B33: GCUUGAG (DNA:RNA)
# RNA: B3 RNA with C25G, C27U, G28U, A29G, C30A
# DNA 1: CAATCTGAATTCCGGTCTCCC
# DNA 2: TGGTGGCTACGACGGGATT
# B34: GCGCUGG (DNA:RNA)
# RNA: B1 RNA with U26C, G29U, U30G, A31G
# DNA 1: CAATCTGAATTCCGGTCTCCC
# DNA 2: TGGTGGCTACGACGGGATT
# B35: CGCGCGC (DNA:RNA)
# RNA: B3 RNA with C26G, A29C, C30G, G31C
# DNA 1: CAATCTGAATTCCGGTCTCCC
# DNA 2: TGGTGGCTACGACGGGATT
# Target: T1, RBFOX1 RRM (Homo sapiens, UniProt Q9NWB1 109-208)
# T1 sequence: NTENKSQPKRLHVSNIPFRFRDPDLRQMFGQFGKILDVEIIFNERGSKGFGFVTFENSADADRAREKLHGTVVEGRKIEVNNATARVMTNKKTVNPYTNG
# Experiment: EMSA; HiTS-Eq, 1 nM pool, 10 min; buffer printed only for the single-RNA assays: 10 mM Tris pH 7.5, 150 mM NaCl, 3.4 mM EDTA, 0.001% NP-40, 30 C
# Conditions: tags: His6 N-terminal (pET28a); label: 5' 32P
# How it was run: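 Purified RbFox RRM, wild type or mutant, was incubated for 10 min in 50 µL with 1 nM of a 5′-radiolabelled RNA pool carrying 7 randomized nucleotides, whose flanks were annealed to DNA oligonucleotides, over a series of increasing protein concentrations. Unbound RNA was resolved on 8% native PAGE, cut out, reverse-transcribed, barcoded by PCR and sequenced on an Illumina HiSeq 2500. Relative association constants were derived from changes in read counts for each RNA species versus the control reaction and normalised to the cognate motif.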
row,Binder,binding signal
1,B1,0.0121 KA relative to UGCAUGU
2,B2,0.0142 KA relative to UGCAUGU
3,B3,0.0192 KA relative to UGCAUGU
4,B4,0.0112 KA relative to UGCAUGU
5,B5,0.0122 KA relative to UGCAUGU
6,B6,0.0114 KA relative to UGCAUGU
7,B7,0.0179 KA relative to UGCAUGU
8,B8,0.0157 KA relative to UGCAUGU
9,B9,0.0114 KA relative to UGCAUGU
10,B10,0.0283 KA relative to UGCAUGU
11,B11,0.519 KA relative to UGCAUGU
12,B12,0.0317 KA relative to UGCAUGU
13,B13,0.00281 KA relative to UGCAUGU
14,B14,0.00754 KA relative to UGCAUGU
15,B15,0.0126 KA relative to UGCAUGU
16,B16,0.0149 KA relative to UGCAUGU
17,B17,0.0327 KA relative to UGCAUGU
18,B18,0.0191 KA relative to UGCAUGU

row,Binder,binding signal
1,B19,0.0138 KA relative to UGCAUGU
2,B20,0.0349 KA relative to UGCAUGU
3,B21,0.0136 KA relative to UGCAUGU
4,B22,0.0166 KA relative to UGCAUGU
5,B23,0.00997 KA relative to UGCAUGU
6,B24,0.0235 KA relative to UGCAUGU
7,B25,0.0303 KA relative to UGCAUGU
8,B26,0.0386 KA relative to UGCAUGU
9,B27,0.0288 KA relative to UGCAUGU
10,B28,0.014 KA relative to UGCAUGU
11,B29,0.0189 KA relative to UGCAUGU
12,B30,0.0197 KA relative to UGCAUGU
13,B31,0.0323 KA relative to UGCAUGU
14,B32,0.0255 KA relative to UGCAUGU
15,B33,0.0353 KA relative to UGCAUGU
16,B34,0.0322 KA relative to UGCAUGU
17,B35,0.0126 KA relative to UGCAUGU
